# Screening results deposited in PubChem by National Center for Advancing Translational Sciences (NCATS).
# Giardia killer: Giardia lamblia killing. Giardia lamblia trophozoite viability. activity change, % at 7.66 µM, hits read low. actives 0.15% (n = 340,000); in the data active means activity change below about -80%; inconclusive means between about -30% and that limit;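 further: parasites exposed to compound for two days anaerobically before the ATP read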
#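 Killing of trophozoites was scored by loss of ATP luminescence after a 48 hrs anaerobic exposure to compounds at 37 deg C, using 100 cells per well.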
# TrxR1 substrate: substrates of rat thioredoxin reductase 1; Potency, µM (highest dose often 114 µM), inactives show top-dose activity change, negative = substrate turnover; actives 0.01% (n = 390,000); purified TrxR1 substrate turnover, NADPH consumption readout; AID 588456; O89049; further: potency means the concentration at half of the fitted maximal effect; nearly all actives have a fitted effect of over 50% in size
#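 Rat TrxR1, dispensed at 90 nM, was prereduced with 400 uM NADPH (final) for 5 min at ~22 deg C, then incubated with compound 15 min before 400 uM selenite. A first-read NADPH fluorescence drop versus no-compound background flagged substrates.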
# TrxR1 inh: inhibitors of rat thioredoxin reductase 1 | O89049 | recombinant rTrxR1, NADPH fluorescence consumption, selenite substrate | Potency, µM (doses to about 114 µM), for inactives: at the highest dose activity change, negative = inhibition, usual class: inhibitors | actives 1% (n = 390,000) | AID 588453; further: potency means the concentration at half of the fitted maximal effect; nearly all actives have a fitted effect of over 65% in size
#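 Rat TrxR1 (90 nM in the dispensed reagent) was pre-reduced with 400 uM NADPH for 5 min at room temperature, then incubated with compound for 15 min. After 400 uM selenite was added, NADPH fluorescence (Ex 340/Em 450 nm) was followed for 8 min.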
# GALK inhibitor: inhibitors of human galactokinase. Potency, µM (doses to about 57.5 µM), for inactives: at the highest dose activity change, negative = inhibition, actives largely listed as inhibitors. Purified GALK, Kinase-Glo residual ATP luminescence. P51570. AID 1868. actives 0.007% (n = 270,000); further: potency means the concentration at half of the fitted maximal effect
# Target sequence (P51570 whole entry, looked up): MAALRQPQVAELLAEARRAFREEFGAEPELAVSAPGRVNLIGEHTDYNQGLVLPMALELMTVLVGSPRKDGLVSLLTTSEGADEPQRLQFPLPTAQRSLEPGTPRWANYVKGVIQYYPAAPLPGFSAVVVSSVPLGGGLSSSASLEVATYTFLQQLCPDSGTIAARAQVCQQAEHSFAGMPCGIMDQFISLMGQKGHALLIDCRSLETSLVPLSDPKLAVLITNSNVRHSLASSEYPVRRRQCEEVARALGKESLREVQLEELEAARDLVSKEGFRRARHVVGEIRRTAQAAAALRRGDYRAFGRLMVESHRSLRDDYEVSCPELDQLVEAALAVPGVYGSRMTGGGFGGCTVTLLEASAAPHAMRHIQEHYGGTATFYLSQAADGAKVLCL
#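 5 nM enzyme, 35 uM ATP, 100 uM galactose, 20 mM HEPES pH8.0, 5 mM MgCl2; 1 h RT; residual ATP by Kinase-Glo Plus luminescence, qHTS format.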
# Coupling enz: inhibits coupling enzyme system, counter-screen for aldolase hits. coupling enzyme system counterscreen, AmpLite Red fluorescence. activity change, negative = inhibition, % at 58.2 µM, hits read low. actives 0.67% (n = 290,000). AID 2472; in the data active means activity change below about -30%
#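 Activity here indicates interference with the coupling reaction, not aldolase inhibition. Compounds at 57.5 uM final met coupling enzymes for 10 min at RT; substrate and AmpLite Red detection followed, with a 525/598 nm fluorescence read after 20 min.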
# PI4K2A block: PI4K2A (human) kinase inhibition. purified PI4K2A, ADP-Glo luminescence, 1 h; active compounds read low. actives 0.13% (n = 420,000). Q9BTU6. activity change, negative = inhibition, % at 76.9 µM; in the data active means activity change below about -50%; inconclusive means mostly about -30% to -49%;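 further: -100% = wells without enzyme as full effect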
#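 ADP-Glo luminescence measured ADP generated by PI4K2A enzyme (4 ug/mL before mixing) with 1.2 mM PI substrate (pre-mix) and 300 microM ATP (pre-mix). Tris pH7.5 buffer with MgCl2, Triton X-100; 1 h reaction at ambient temperature.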
# Active calls of the source: *; u = inconclusive; x = no result given; [ ] = dose if it differs, or a comment. In the library only some 1.5% were active in any assay of this set; here they are far more common. Unless noted, the call rests on the fitted dose curve; in most records, active means well fitted curve in the direction sought with a large enough effect; inconclusive means small, poorly fitted or top-dose-only effect, or another doubt; inactive means no such curve, though single readings can be large; an effect the other way counts as inactive or inconclusive. Unless noted, on the % scale 0 is the no-effect control and ±100 the full control effect.
SMILES,Giardia killer,TrxR1 substrate,TrxR1 inh,GALK inhibitor,Coupling enz,PI4K2A block
O=C1/C(=C/c2ccco2)CCc2ccccc21,-10.8,-10.3%,-6.6%,x,-6.5,-53.6*
CC1(OC(=O)C2CCCC2)C(=O)C=C2C=C(c3ccsc3)N(CCCCO)C=C2C1=O (centres undefined),-0.6,-7.8%[57.1 µM],11.8%[57.1 µM],3.9%,-37.2*,-8.2
CCCC(O)(CCN1CCOCC1)c1ccc(Cl)cc1 (centres undefined),10.7,5.5%,u,-1.4%,1.9,4.0
CN(C)c1cccc2c1c(NC(=O)Nc1ccccc1)nn2C,3.1,4.9%,-18.0%,x,-31.0*,-18.4
CCc1ccccc1NC(=O)c1c(NC(=O)c2ccccc2)sc2c1CCCC2,x,81.4%,89.1µM*,x,x,-1.5
CNC(=O)c1nnsc1S(=O)c1ccc(Cl)cc1 (centres undefined),-1.4,4.9%[57.1 µM],0.355µM*,9.1%,1.3,-4.0
CC12CCC(C(=O)Nc3ncc([N+](=O)[O-])s3)(OC1=O)C2(C)C (centres undefined),-85.9*,1.6%[57.1 µM],16.3%[57.1 µM],-0.3%,0.6,-1.2
Cc1ccc(C(=O)COC(=O)COc2ccccc2[N+](=O)[O-])s1,-10.0,-6.3%,u,x,x,4.1
CC1=C[C@]2(CN(CC3CC3)C3=N[C@H](c4ccccc4)CC(=O)N32)n2c(=O)n(-c3ccccc3)c(=O)n2C1,x,x,x,x,x,-2.1
Oc1ccc(CN2CCN(Cc3ccccc3)CC2)c2cccnc12,-14.5,-1.7%,14.1µM*,2.4%,6.5,-8.2
O=C(CN1C(=O)C2CC=C(Cl)CC2C1=O)N1CCOCC1 (centres undefined),-2.4,4.2%,12.7%,-0.9%,-36.0*,-7.0
COC1=C(Nc2ccc(O)cc2)C(=O)c2ccccc2C1=O,-14.7,-3.5%[57.1 µM],u,3.3%,-32.5*,u
C=C1C(=O)OC2C1CCC(C)=C1C(=O)C3OC3(C)C12 (centres undefined),9.6,7.4%,8.91µM*,x,x,-21.3
Cc1ccc(CSc2ncc(Cl)c(C(=O)NCCc3ccc(S(N)(=O)=O)cc3)n2)cc1,x,1.6%,11.9%,x,x,-4.5
Cc1cccc(-c2nnc(SCCC(=O)N3CCOCC3)o2)c1,25.4,-8.1%,-5.0%,2.2%,1.0,-2.5
O=C(OCc1cn(Cc2cccc(F)c2F)nn1)N1CCOCC1,x,x,x,x,x,35.8
COc1cccc(CNC(=O)c2ccc3c(c2)nc2n3CCOC2)c1OC,x,3.9%[57.1 µM],25.8%[57.1 µM],x,x,2.1
CCNC(=O)CSc1nnc(C2CC2)n1-c1ccccc1,2.8,-2.8%,4.0%,1.9%,3.2,-4.0
CCN(CC)c1ccc(N=Cc2ccc([N+](=O)[O-])o2)cc1,-9.5,6.1%,3.16µM*,6.6%,-38.7*,-28.8
COc1cccc(/C=N/NC(=O)c2cccc3ccccc23)c1,-6.2,-1.4%,6.0%,-0.8%,-0.9,-0.5
C[C@@H]1CCN(C(=O)[C@H](CCCN=C(N)N)NS(=O)(=O)c2cccc3c2NC[C@H](C)C3)[C@@H](C(=O)O)C1,x,x,x,x,x,-1.0
O=C(O)CCCNc1cc(N2CCC3(CC2)OCCO3)c2noc3c2c1C(=O)c1ccccc1-3,x,x,x,0.4%,-39.1*,x
Cc1cc(=O)[nH]c(SCC(=O)Nc2ccc(Cl)cc2)n1,x,x,x,x,x,1.2
COc1cc(/C=C(/C(=O)c2cccs2)c2nc3ccccc3[nH]2)ccc1O,12.2,-11.3%[57.1 µM],14.1µM*,-1.8%,3.4,-10.6
CC(C)CCn1c(=O)c2ccccc2n2c(CCl)nnc12,2.1,12.6%[57.1 µM],22.4µM*,8.1%,-1.1,3.7
O=[N+]([O-])c1nn(-c2ccccc2)[n+]([O-])c1N1CCN(c2ccccc2F)CC1,-89.3*,-7.7%,6.2%,-2.0%,0.6,0.7
CCOC(=O)c1c(-c2ccco2)csc1N,-16.5,-2.8%,11.0%,5.1%,-31.0*,-2.5
CCCC(O)(CCN1CCOCC1)c1ccc(Br)cc1 (centres undefined),1.5,-5.5%,35.5µM*,0.4%,0.0,-2.0
COc1cc(OC)c2c(c1C(CCN1CCN(c3ccccc3)CC1)c1ccc(N(C)C)cc1)OC(=O)CC2c1ccc(N(C)C)cc1 (centres undefined),-4.9,-8.3%,-6.3%,x,0.0,x
